{
  "source": "PubChem BioAssay (Tox21)",
  "note": "“And” between values parts separate entries of the source, which are not always exact repeats. Identical values can stand only once. Inconclusive results are not listed. Some structures have more than one record in an assay (separate samples or runs), and their calls can disagree. The source made the active and inactive calls. Calls follow the shape of the dose curve; as a rule, active = well fitted inhibition curve with a large enough effect in the signal ratio in the repeat runs; inconclusive = weak or mixed curves, or effect the other way; inactive = flat fitted curve, though single readings scatter; the % refers to the signal ratio. % is scaled to controls: 0 for no effect and ±100 for the full control effect; potency is read from the fitted curve at half-maximal effect.",
  "data": [
    {"experiment": "qHTS assay for small molecule disruptors of the mitochondrial membrane potential (AID 720635)", "conditions": "HepG2 mitochondrial membrane potential, Mito-MPS dye ratio; series mostly up to 83.2 µM; ratio activity, negative = MMP loss: at the top concentration", "source_text": "U.S. Tox21 Program National Center for Advancing Translational Sciences [NCATS] NIH Chemical Genomics Center [NCGC] U.S. Environmental Protection Agency [EPA] National Institutes of Environmental Health Sciences [NIEHS] National Toxicology Program [NTP] U.S. Food and Drug Administration [FDA] Tox21 Assay Overview: Mitochondrial membrane potential (MMP), one of the parameters for mitochondrial function, is generated by mitochondrial electron transport chain that creates an electrochemical gradient by a series of redox reactions. This gradient drives the synthesis of ATP, a crucial molecule for various cellular processes. Measuring MMP in living cells is commonly used to assess the effect of chemicals on mitochondrial function. […] The dye accumulates in the mitochondria of healthy cells as aggregates, with red fluorescence. The mitochondrial potential collapses and the dye can no longer accumulate in the mitochondria and remains in the cytoplasm in monomers, with green fluorescence.\nTox21 Assay Protocol Summary: 2,000 HepG2 cells in 5 uL/well were dispensed into black, clear-bottom 1536-well plates using a Multidrop Combi (Thermo Scientific) dispenser. The assay plates were incubated overnight at 37C to allow cells to attach to the wells, followed by the transfer of 23 nL compound or DMSO vehicle by a pin tool (Kalypsys). The plates were incubated for 1 hr at 37C and 5% CO2, followed by the addition of 5 uL of 2X Mito-MPS dye (BD Biosciences) into each well using Flying Reagent Dispenser (Aurora Discovery) and then following 30 min incubation at 37C. Fluorescence intensity (490nm excitation and 535nm emission for monomers; and 540nm excitation and 590nm emissions for aggregates) was measured using an Envision plate reader.", "values": [
      {"smiles": "COC1=CC(=O)O[C@@H](/C=C/c2ccccc2)C1", "ratio activity, negative = MMP loss": "9.58% [at 95.3 µM] (inactive)"},
      {"smiles": "C/C(=N\\NC(=O)Nc1cc(F)cc(F)c1)c1ncccc1C(=O)O", "ratio activity, negative = MMP loss": "-22.3% (inactive)"},
      {"smiles": "CC[C@@H](CO)NC(=O)[C@@H]1C=C2c3cccc4[nH]cc(c34)C[C@H]2N(C)C1", "ratio activity, negative = MMP loss": "11.6% (inactive)"},
      {"smiles": "CC(C)(C)C(=O)Cl", "ratio activity, negative = MMP loss": "-15.7% [at 95.3 µM] (inactive)"},
      {"smiles": "CC(C)[N+](C)(CCC(C(N)=O)(c1ccccc1)c1ccccc1)C(C)C", "ratio activity, negative = MMP loss": "5.61% [at 39.1 µM] (inactive)"},
      {"smiles": "CC1N=C(N)OC1c1ccccc1", "note": "(stereo not given)", "ratio activity, negative = MMP loss": "10.7% (inactive)"},
      {"smiles": "CCNc1nc(NCC)nc(SC)n1", "ratio activity, negative = MMP loss": "-19.2% (inactive)"},
      {"smiles": "CC(Cc1ccccc1)NCCn1cnc2c1c(=O)n(C)c(=O)n2C", "note": "(stereo not given)", "ratio activity, negative = MMP loss": "4.84% (inactive)"},
      {"smiles": "CC(C)(C)C(=O)C(Cl)Cl", "ratio activity, negative = MMP loss": "13.1% (inactive)"},
      {"smiles": "CCN(CCO)CCn1c(Cc2ccccc2)nc2c1c(=O)n(C)c(=O)n2C", "ratio activity, negative = MMP loss": "11.8% (inactive)"},
      {"smiles": "COc1ccc2c(C(=O)c3ccc(Cl)cc3)c(C)n(CC(=O)O)c2c1", "ratio activity, negative = MMP loss": "9.02% (inactive)"},
      {"smiles": "CCCOc1nn(C(=O)NS(=O)(=O)c2ccccc2C(=O)OC)c(=O)n1C", "ratio activity, negative = MMP loss": "10.3% (inactive)"},
      {"smiles": "C[C@H](N)C(=O)c1ccccc1", "Potency": "inactive"},
      {"smiles": "C=CCc1cc(OC)c2c(c1)OCO2", "ratio activity, negative = MMP loss": "5.87% [at 95.3 µM] (inactive)"},
      {"smiles": "Cn1c(N)nc2c3cccnc3ccc21", "ratio activity, negative = MMP loss": "-6.91% (inactive)"},
      {"smiles": "CC(C)(C)c1cc(O)ccc1O", "Potency": "inactive and 22.1 µM (active)"},
      {"smiles": "CCC1(c2ccccc2)C(=O)N(COC)C(=O)N(COC)C1=O", "ratio activity, negative = MMP loss": "-10.7% (inactive)"},
      {"smiles": "BrCc1ccc(Br)cc1", "ratio activity, negative = MMP loss": "-9.46% (inactive)"},
      {"smiles": "C=CC1(C)OC(=O)N(c2cc(Cl)cc(Cl)c2)C1=O", "note": "(stereo not given)", "Potency": "54.5 µM (active)"},
      {"smiles": "CCN(CC)CCOC(=O)C(O)(c1ccccc1)c1ccccc1", "ratio activity, negative = MMP loss": "-5.63% (inactive)"},
      {"smiles": "COC(=O)[C@@H](N)CCCN/C(N)=N/[N+](=O)[O-]", "ratio activity, negative = MMP loss": "-6.46% (inactive)"},
      {"smiles": "CCCOC(=O)Cc1ccc(OCC(=O)N(CC)CC)c(OC)c1", "ratio activity, negative = MMP loss": "-6.22% (inactive)"},
      {"smiles": "CCC1(c2ccccc2)CCC(=O)NC1=O", "note": "(stereo not given)", "ratio activity, negative = MMP loss": "-2.65% (inactive)"},
      {"smiles": "CCOC(=O)NC(C)(C)Cc1ccc(Cl)cc1", "ratio activity, negative = MMP loss": "-16.7% (inactive)"},
      {"smiles": "C[C@@H](N)[C@@H](O)c1ccccc1", "ratio activity, negative = MMP loss": "-10.3% [at 39.1 µM] (inactive)"},
      {"smiles": "CCCC(C)C1(CC)C(=O)N=C(S)NC1=O", "note": "(stereo not given)", "ratio activity, negative = MMP loss": "-14.5% (inactive)"},
      {"smiles": "CCOC(=O)N(C)N=O", "ratio activity, negative = MMP loss": "10.1% (inactive)"},
      {"smiles": "NNCc1ccccc1", "Potency": "24.8 µM (active)"},
      {"smiles": "N=C(N)[Se]", "ratio activity, negative = MMP loss": "10.2% [at 95.3 µM] (inactive)"},
      {"smiles": "NCC1(CC(=O)O)CCCCC1", "ratio activity, negative = MMP loss": "10.2% [at 39.1 µM] (inactive)"},
      {"smiles": "Cn1c(CCCC(=O)O)nc2cc(N(CCCl)CCCl)ccc21", "ratio activity, negative = MMP loss": "-7.92% (inactive)"},
      {"smiles": "CCCCS(=O)(=O)Cl", "ratio activity, negative = MMP loss": "-10.5% (inactive)"},
      {"smiles": "CCSC(=O)Cl", "ratio activity, negative = MMP loss": "19.9% [at 95.3 µM] (inactive)"},
      {"smiles": "CCCCOC(C)=O", "ratio activity, negative = MMP loss": "-4.6% [at 95.3 µM] (inactive)"},
      {"smiles": "N#CN", "Potency": "inactive"},
      {"smiles": "CC(C)(C)NC[C@H](O)c1ccc(O)cc1Cl", "ratio activity, negative = MMP loss": "10.3% (inactive)"},
      {"smiles": "COc1cc(CCN)cc(OC)c1OC", "ratio activity, negative = MMP loss": "15.8% [at 95.3 µM] (inactive)"},
      {"smiles": "CCOP(=O)(CN(CCO)CCO)OCC", "ratio activity, negative = MMP loss": "20.7% (inactive)"},
      {"smiles": "CC(C)(C1CCC(O)CC1)C1CCC(O)CC1", "note": "(stereo not given)", "Potency": "7.7 µM (active)"},
      {"smiles": "Cc1cc(OC(=O)N(C)C)nn1C(=O)N(C)C", "ratio activity, negative = MMP loss": "9.65% (inactive)"}
    ]}
  ]
}
